The source of these data is article PMC11006913.

Assay in all cases: PBM; 200 nM protein, PBS
What all share (settings): dsDNA, one strand shown

Test [1] has as its target T1, SIX6 (Homo sapiens, UniProt O95475 114-200, L167I).
T1 sequence: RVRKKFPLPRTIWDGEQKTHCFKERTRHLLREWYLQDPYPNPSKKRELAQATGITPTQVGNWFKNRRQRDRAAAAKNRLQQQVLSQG

For test [2], the target named is T2, SIX6 (Homo sapiens, UniProt O95475 114-200, L143V).
T2 sequence: T1 sequence with L30V, I54L

For test [3], the target named is T3, SIX6 (Homo sapiens, UniProt O95475 114-200, T165P).
T3 sequence: T1 sequence with T52P, I54L

The target of test [4] is T4, SIX6 (Homo sapiens, UniProt O95475 114-200, L167M).
T4 sequence: T1 sequence with I54M

The target in test [5] is T5, SIX6 (Homo sapiens, UniProt O95475 114-200, L143M).
T5 sequence: T1 sequence with L30M, I54L

In test [6] the target is T6, SIX6 (Homo sapiens, UniProt O95475 114-200, L143I).
T6 sequence: T1 sequence with L30I, I54L

Test [7] deals with T7, SIX6 (Homo sapiens, UniProt O95475 114-200, T165G).
T7 sequence: T1 sequence with T52G, I54L

The target of test [8] is T8, SIX6 (Homo sapiens, UniProt O95475 114-200, T139Q).
T8 sequence: T1 sequence with T26Q, I54L

In test [9] the target is T9, SIX6 (Homo sapiens, UniProt O95475 114-200, L167V).
T9 sequence: T1 sequence with I54V

Test [10] addresses T10, SIX6 (Homo sapiens, UniProt O95475 114-200, T165I).
T10 sequence: T1 sequence with T52I, I54L

For test [11], the target named is HOXC10 (Homo sapiens, UniProt Q9NYD6 254-340).
Sequence of HOXC10 (Homo sapiens, UniProt Q9NYD6 254-340) (Q9NYD6 254-340): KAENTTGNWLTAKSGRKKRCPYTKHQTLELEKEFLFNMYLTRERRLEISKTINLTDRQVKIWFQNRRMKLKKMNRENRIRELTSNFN
Another test addresses T11, NKX2-6 (Homo sapiens, UniProt A6NCS4 118-204, R150C).
T11 sequence: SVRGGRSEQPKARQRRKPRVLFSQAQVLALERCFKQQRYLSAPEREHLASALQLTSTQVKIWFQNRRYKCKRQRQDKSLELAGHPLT

Test [12] deals with HOXC10 (Homo sapiens, UniProt Q9NYD6 254-340, K271E).
Sequence of HOXC10 (Homo sapiens, UniProt Q9NYD6 254-340, K271E) (Q9NYD6 254-340 K271E): as the sequence (Q9NYD6 254-340) above, with K18E counted along it
Test [13] concerns the target T12, NKX2-4 (Homo sapiens, UniProt Q9H2Z4 175-261, P217L).
T12 sequence: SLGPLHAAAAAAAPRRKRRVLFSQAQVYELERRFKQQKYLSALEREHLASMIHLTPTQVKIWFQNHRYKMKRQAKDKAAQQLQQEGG

Test [14] addresses T13, NKX2-4 (Homo sapiens, UniProt Q9H2Z4 175-261).
T13 sequence: T12 sequence with L43P

The target of test [15] is T14, NKX2-4 (Homo sapiens, UniProt Q9H2Z4 175-261, R246Q).
T14 sequence: T12 sequence with L43P, R72Q

The target of test [16] is NKX3-2 (Homo sapiens, UniProt P78367 192-278, P234S).
Sequence of NKX3-2 (Homo sapiens, UniProt P78367 192-278, P234S) (P78367 192-278 P234S): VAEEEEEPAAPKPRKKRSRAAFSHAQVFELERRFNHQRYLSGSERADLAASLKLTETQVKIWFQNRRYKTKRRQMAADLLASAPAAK
For test [17], the target named is NKX3-2 (Homo sapiens, UniProt P78367 192-278).
Sequence of NKX3-2 (Homo sapiens, UniProt P78367 192-278) (P78367 192-278): as the sequence (P78367 192-278 P234S) above, with S43P counted along it

Residue numbers refer to the chain shown, from its start.

In the case of CAGCCAGG, the binding signal was 9.07 upbm affinity estimate (log intensity, higher = more binding, comparable within an allelic series) with SIX6 [1]; 8.86 upbm affinity estimate (log intensity, higher = more binding, comparable within an allelic series) with SIX6 [2]; 8.91 upbm affinity estimate (log intensity, higher = more binding, comparable within an allelic series) with SIX6 [3]; 9.02 upbm affinity estimate (log intensity, higher = more binding, comparable within an allelic series) with SIX6 [4]; 9.06 upbm affinity estimate (log intensity, higher = more binding, comparable within an allelic series) with SIX6 [5]; 9.03 upbm affinity estimate (log intensity, higher = more binding, comparable within an allelic series) with SIX6 [6]. The binding signal with SIX6 [7] was 9.14 upbm affinity estimate (log intensity, higher = more binding, comparable within an allelic series); with SIX6 [8] it was 9.1 upbm affinity estimate (log intensity, higher = more binding, comparable within an allelic series); in the test with SIX6 [9], 9.01 upbm affinity estimate (log intensity, higher = more binding, comparable within an allelic series); with SIX6 [10], 8.99 upbm affinity estimate (log intensity, higher = more binding, comparable within an allelic series).
As for CAGGCGCC, the binding signal in the test with SIX6 [1] was 8.87 upbm affinity estimate (log intensity, higher = more binding, comparable within an allelic series); with SIX6 [2], 8.82 upbm affinity estimate (log intensity, higher = more binding, comparable within an allelic series); with SIX6 [3], 8.98 upbm affinity estimate (log intensity, higher = more binding, comparable within an allelic series); with SIX6 [4], 8.93 upbm affinity estimate (log intensity, higher = more binding, comparable within an allelic series); with SIX6 [5], 8.82 upbm affinity estimate (log intensity, higher = more binding, comparable within an allelic series); with SIX6 [6] it was 8.87 upbm affinity estimate (log intensity, higher = more binding, comparable within an allelic series). Besides, the binding signal with SIX6 [7] was 8.8 upbm affinity estimate (log intensity, higher = more binding, comparable within an allelic series); with SIX6 [8], 8.84 upbm affinity estimate (log intensity, higher = more binding, comparable within an allelic series); in the test with SIX6 [9], 8.89 upbm affinity estimate (log intensity, higher = more binding, comparable within an allelic series); with SIX6 [10] it was 8.87 upbm affinity estimate (log intensity, higher = more binding, comparable within an allelic series).
Take GCAGGCGC: the binding signal with HOXC10 [11] was 9.86 upbm affinity estimate (log intensity, higher = more binding, comparable within an allelic series); in the test with NKX2-6 it was 9.36 upbm affinity estimate (log intensity, higher = more binding, comparable within an allelic series); in the test with HOXC10 [12] it was 9.87 upbm affinity estimate (log intensity, higher = more binding, comparable within an allelic series).
As for GCCAGCCC, the binding signal with SIX6 [1] was 8.95 upbm affinity estimate (log intensity, higher = more binding, comparable within an allelic series); with SIX6 [2], 8.86 upbm affinity estimate (log intensity, higher = more binding, comparable within an allelic series); in the test with SIX6 [3], 8.85 upbm affinity estimate (log intensity, higher = more binding, comparable within an allelic series); with SIX6 [4], 9.06 upbm affinity estimate (log intensity, higher = more binding, comparable within an allelic series); with SIX6 [5] it was 9.06 upbm affinity estimate (log intensity, higher = more binding, comparable within an allelic series); with SIX6 [6] it was 8.94 upbm affinity estimate (log intensity, higher = more binding, comparable within an allelic series). In addition, the binding signal with SIX6 [7] is 9.06 upbm affinity estimate (log intensity, higher = more binding, comparable within an allelic series); with SIX6 [8], 9.07 upbm affinity estimate (log intensity, higher = more binding, comparable within an allelic series); with SIX6 [9], 8.96 upbm affinity estimate (log intensity, higher = more binding, comparable within an allelic series); in the test with SIX6 [10], 9.01 upbm affinity estimate (log intensity, higher = more binding, comparable within an allelic series).
For CCAGCGCA, the binding signal with HOXC10 [11] is 10 upbm affinity estimate (log intensity, higher = more binding, comparable within an allelic series); with HOXC10 [12] it was 10 upbm affinity estimate (log intensity, higher = more binding, comparable within an allelic series).
Turning to GAGCTGGC, the binding signal with NKX2-4 [13] was 9.65 upbm affinity estimate (log intensity, higher = more binding, comparable within an allelic series); with NKX2-4 [14], 9.73 upbm affinity estimate (log intensity, higher = more binding, comparable within an allelic series); in the test with NKX2-4 [15] it was 9.66 upbm affinity estimate (log intensity, higher = more binding, comparable within an allelic series).
Regarding CGCACGCC, the binding signal in the test with SIX6 [1] is 8.9 upbm affinity estimate (log intensity, higher = more binding, comparable within an allelic series); in the test with SIX6 [2], 8.88 upbm affinity estimate (log intensity, higher = more binding, comparable within an allelic series); in the test with HOXC10 [11], 10.1 upbm affinity estimate (log intensity, higher = more binding, comparable within an allelic series); in the test with SIX6 [3], 8.83 upbm affinity estimate (log intensity, higher = more binding, comparable within an allelic series); with SIX6 [4] it was 9.01 upbm affinity estimate (log intensity, higher = more binding, comparable within an allelic series); with SIX6 [5], 8.91 upbm affinity estimate (log intensity, higher = more binding, comparable within an allelic series). In addition, the binding signal was 8.97 upbm affinity estimate (log intensity, higher = more binding, comparable within an allelic series) with SIX6 [6]; 8.9 upbm affinity estimate (log intensity, higher = more binding, comparable within an allelic series) with SIX6 [7]; 8.93 upbm affinity estimate (log intensity, higher = more binding, comparable within an allelic series) in the test with SIX6 [8]; 10 upbm affinity estimate (log intensity, higher = more binding, comparable within an allelic series) with HOXC10 [12]; 8.9 upbm affinity estimate (log intensity, higher = more binding, comparable within an allelic series) in the test with SIX6 [9]; 8.9 upbm affinity estimate (log intensity, higher = more binding, comparable within an allelic series) with SIX6 [10].
Take CCGCCCCC: the binding signal in the test with NKX3-2 [16] is 10.4 upbm affinity estimate (log intensity, higher = more binding, comparable within an allelic series); with NKX3-2 [17], 10.4 upbm affinity estimate (log intensity, higher = more binding, comparable within an allelic series).
Consider CGCCTAGC, for which the binding signal with NKX3-2 [16] was 10.6 upbm affinity estimate (log intensity, higher = more binding, comparable within an allelic series); with NKX3-2 [17], 10.6 upbm affinity estimate (log intensity, higher = more binding, comparable within an allelic series).
In the case of CACGGCTG, in the test with NKX2-6, the binding signal was 9.52 upbm affinity estimate (log intensity, higher = more binding, comparable within an allelic series).
Consider ACCAAATA, for which, in the test with HOXC10 [11], the binding signal is 10.8 upbm affinity estimate (log intensity, higher = more binding, comparable within an allelic series).
In the case of AGAGGACC, the binding signal with NKX3-2 [16] is 11.8 upbm affinity estimate (log intensity, higher = more binding, comparable within an allelic series); with NKX3-2 [17], 11.8 upbm affinity estimate (log intensity, higher = more binding, comparable within an allelic series).
Regarding CGGCTAGC, the binding signal is 9.98 upbm affinity estimate (log intensity, higher = more binding, comparable within an allelic series) in the test with HOXC10 [11] and 10 upbm affinity estimate (log intensity, higher = more binding, comparable within an allelic series) with HOXC10 [12].
On to GAGTCGCC, for which, in the test with NKX2-6, the binding signal is 9.64 upbm affinity estimate (log intensity, higher = more binding, comparable within an allelic series).
As for CCGCCGAG, the binding signal in the test with NKX2-6 was 9.67 upbm affinity estimate (log intensity, higher = more binding, comparable within an allelic series).
For the sequence AGAGCTCT, the binding signal was 10 upbm affinity estimate (log intensity, higher = more binding, comparable within an allelic series) with HOXC10 [11] and 10.1 upbm affinity estimate (log intensity, higher = more binding, comparable within an allelic series) with HOXC10 [12].
